Experimental data: PubChem BioAssay (NCI)
Compounds without any hit were thinned out: in the full panel of roughly 83,000, 20% have a hit.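 Cell lines were cultured in 96-well plates, exposed to a single compound concentration, and assessed for percent growth 48 hours later.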 A number with no mark means an inactive call. The source made the active and inactive calls. Rule for the calls: active = growth percent below 10; inactive = the rest.

Columns and labels:
Test in all cases: NCI-60 one-dose screen, 48 h (100 = growth as untreated, 0 = no growth, -100 = all killed)
Conditions in all cases: 10 µM unless noted
SK-MEL-2 melanoma = system: SK-MEL-2 melanoma
EKVX NSCLC = system: EKVX NSCLC
SN12C renal = system: SN12C renal
TK-10 renal = system: TK-10 renal
ACHN renal = system: ACHN renal
CAKI-1 renal = system: CAKI-1 renal
A498 renal = system: A498 renal
CCRF-CEM leukemia = system: CCRF-CEM leukemia
MOLT-4 leukemia = system: MOLT-4 leukemia
UO-31 renal = system: UO-31 renal

SMILES	growth (SK-MEL-2 melanoma)	growth (EKVX NSCLC)	growth (SN12C renal)	growth (TK-10 renal)	growth (ACHN renal)	growth (CAKI-1 renal)	growth (A498 renal)	growth (CCRF-CEM leukemia)	growth (MOLT-4 leukemia)	growth (UO-31 renal)
CN1CCN(c2ccc3nc4c(nc3c2C(F)(F)F)C(=O)c2ncccc2C4=O)CC1	-34.5% (active)	5.13% (active)	-95.4% (active)	80.3%	-44.2% (active)	33.1%	-21.1% (active)	5.71% (active)	-36.4% (active)	–
O=[N+]([O-])c1cc(NS(=O)(=O)c2ccccc2)ccc1NS(=O)(=O)c1ccccc1	99.6%	119%	90.4%	112%	91.4%	129%	115%	96.3%	117%	–
CCN1C(=O)N(CC)C2C1NN=c1s/c(=C\c3ccc(C(F)(F)F)cc3)c(=O)n12 (centres undefined)	56.1%	48.5%	24.2%	59.7%	27.6%	25.9%	8.73% (active)	5.13% (active)	–	–
CCN1C(=O)N(CC)C2C1NC(=S)N2/N=C/c1ccc(C(F)(F)F)cc1 (centres undefined)	87.9%	81.6%	82.4%	95%	79%	37%	44.9%	80.2%	70.5%	62.3%
COC(=O)C(Cc1ccccc1)NC(=O)c1ccc(NC(=O)c2[nH]c(C)c(Cl)c2Cl)c(OC(C)C)c1 (centres undefined)	105%	101%	16%	53.5%	40.3%	90%	86.8%	73.2%	84.9%	94.8%
COC(=O)c1c2c(c(C)[n+]([O-])c1C)C(=O)C(NCc1cccc(Cl)c1)=CC2=O	33.7%	46.2%	0.796% (active)	73.5%	26.6%	42.2%	106%	17.5%	-12.6% (active)	50.6%
C=C(C)[C@@H]1CCC[C@]2(C(=O)O)CC[C@]3(C)[C@@H](CC[C@@H]4[C@@]5(C)C/C(=C/c6ccncc6)C(=O)C(C)(C)[C@@H]5CC[C@]43C)[C@@H]12	48.3%	24.9%	25.7%	52.2%	26.8%	31.4%	57.7%	0.771% (active)	6.38% (active)	–
CCN1CCN(c2cc(C)nc(N(CCNc3ccnc4cc(Cl)ccc34)Cc3ccc4c(c3)OCO4)n2)CC1	-82.8% (active)	22.2%	74.4%	-48% (active)	0.724% (active)	53.6%	-1.76% (active)	-18.5% (active)	-34.1% (active)	-30.6% (active)
Nc1[nH]c(=S)nc2oc(-c3ccccc3)c(-c3ccccc3)c12	101%	98%	97.5%	114%	101%	109%	90.8%	119%	107%	–
Cn1cc(-c2nn3cc(-c4cccs4)nc3s2)c2cc(F)ccc21	35%	47.7%	36%	53.7%	43.5%	27.8%	7.55% (active)	21.9%	22.3%	–
COc1ccc(C2=CN3CC=CC3CC2=O)cc1 (centres undefined)	96.2%	87.3%	109%	82.5%	102%	95.8%	111%	106%	96%	–
COc1cc(OC)c(/C=C/C(=O)c2c(O)cc(OC)c(C3CCN(C)CC3)c2OC)c(OC)c1	-57.8% (active)	22.9%	4.89% (active)	-82.5% (active)	-98.3% (active)	-62.8% (active)	17.8%	-19.3% (active)	-34.4% (active)	–
COc1ccc(C[n+]2c3ccccc3n3c4ccc(N)cc4ccc32)c(OC)c1OC	44%	49.3%	6.42% (active)	78.2%	101%	96.6%	81.3%	40.4%	67.9%	88.7%
Cc1ccc(S(=O)(=O)OCCCOS(=O)(=O)c2ccc(C)cc2)cc1	101%	–	98.1%	109%	96%	68.3%	106%	79.1%	–	71.3%
